Among all 380,000 compounds or so, about 4,000 (1.1%) were called active. Not shown: some 3% with an inconclusive outcome. Calls come from the whole dose curve; as a rule, active = well fitted activation curve with a large enough effect; inconclusive = small, poorly fitted or top-dose-only effect; inactive = no such curve, though single readings can be large or run the other way. The entries come from a sample that favours actives as a whole.
Assay: qHTS Assay to Identify Small Molecule Activators of BRCA1 Expression; note: nearly all actives have a fitted effect of over 80% in size
Conditions: MCF7-BRCA1-FFLuc reporter, luminescence, 48 h; series mostly up to 46.1 µM; activation: at the top concentration
Outline: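 Reporter cells (MCF7, BRCA1 promoter-firefly luciferase) received library compounds across a concentration series for 48 h. End-point luminescence was measured and concentration-effect curves derived after normalization.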
Potency is the fitted concentration of half-maximal effect.

| Structure (SMILES) | activation | Potency |
| --- | --- | --- |
| COc1ccc(-c2noc(CSc3nc4ccc(C)cc4[nH]3)n2)cc1 | -20.9% (inactive) |  |
| Cc1ccc(Cc2c(-c3ccco3)nc3ccc(Cl)cn23)cc1 | -32% (inactive) |  |
| Oc1ccc(Cl)cc1C1C=C(c2ccc3c(c2)OCO3)NC(c2ccc(F)c(Br)c2)N1 (configuration not stated) | -37.8% (inactive) |  |
| CCCNC(=O)c1ccc(Cn2c(SCC(N)=O)nc3ccccc3c2=O)cc1 | -8.15% (inactive) |  |
| C[C@H](NC(=O)c1ccccc1)C(=O)OCC(=O)c1c[nH]c2ccccc12 | -34.3% (inactive) |  |
| Cc1ccsc1C(=O)NCCc1ccco1 |  | 4.47 µM (active) |
| O=C(Nc1cccnc1Cl)c1cc(-c2ccccc2O)on1 |  | 8.91 µM (active) |
| CCC(C)(C)NC(=O)C(c1ccccn1)N(C(=O)c1csnn1)c1ccccc1 (configuration not stated) | -9.03% (inactive) |  |
| CCc1ccc(NC(=O)Nc2ccncc2)cc1 |  | 10 µM (active) |
| Fc1ccc2nc(N3CCCCC3)sc2c1 |  | 4.47 µM (active) |
| CC(C)(C)c1ccc(OC2=CS(=O)(=O)c3ccccc32)cc1 |  | 12.6 µM (active) |
| C=C1C=C(C(F)F)n2ncc(C(=O)NCCc3ccccc3OC)c2N1 | -8.16% (inactive) |  |
| O=C(Nc1ccccc1)c1ccc2c(c1)OCCCO2 |  | 12.6 µM (active) |
| CCCCCn1c(CCCNC(=O)c2ccccc2OC)nc2ccccc21 | -19.4% (inactive) |  |
| CCc1c(C)sc(NC(=O)c2cccs2)c1C(N)=O |  | 3.55 µM (active) |
| Cc1cccc(C)c1NC(=O)CNC(=O)Cc1ccc(Br)cc1 | -3.53% (inactive) |  |
| COCCn1c(SCC(=O)c2cc(C)ccc2C)nc2cc(C(=O)NC3CCCC3)ccc2c1=O | 8.48% (inactive) |  |
| Cc1oc2c(c1C(=O)Nc1ccc(F)c(F)c1)C1=NCCN1C=N2 | -27.6% (inactive) |  |
| C/C=C/NNC(=O)Cc1ccc(OC)cc1 | -35.7% (inactive) |  |
| Cc1cccc(N2CCN(C(=O)c3oc(=O)c4ccccc4c3-c3ccccc3)CC2)c1C | -3.27% (inactive) |  |
| CC(=O)c1ccc(NC(=O)C2CCN(S(=O)(=O)c3c(C)noc3/C=C/c3ccc(C)cc3)CC2)cc1 | 13.2% (inactive) |  |
| COc1ccc(C2=NN(C(C)=O)C(c3ccccc3)C2)cc1 (configuration not stated) |  | 11.2 µM (active) |

| Structure (SMILES) | activation | Potency |
| --- | --- | --- |
| COc1ccc(S(=O)(=O)N(C)C)cc1NC(=O)COC(=O)c1n[nH]c2ccccc12 | -5.05% (inactive) |  |
| CCCCNc1ccc(-c2nc(-c3ccncc3)no2)cc1[N+](=O)[O-] | 8.14% (inactive) |  |
| Cc1[nH]c2ccccc2c1SCC(=O)Nc1nccs1 | 79.8% (inactive) |  |
| COc1cc(C)ccc1OCCSc1nc2ccc(NC(=O)c3ccc(C)cc3)cc2s1 | -0.298% (inactive) |  |
| O=C(Nc1ccccn1)C1CCN(S(=O)(=O)c2ccc3c(c2)OCCO3)CC1 | 47.3% (inactive) |  |
| CCn1cc(C(=O)N2CCN(c3cc(C)ccc3C)CC2)c(=O)c2cc(S(=O)(=O)N(C)C3CCCCC3)ccc21 | 3.03% (inactive) |  |
| c1ccc(-c2c[nH]c(-c3ccccc3)c2)cc1 | 41.4% (inactive) |  |
| COc1ccc(CCNc2nc(-c3ccc(F)cc3)cc(C(F)(F)F)n2)cc1OC | -34.7% (inactive) |  |
| CCN(CC)c1ccc(C(=O)OCC(=O)c2ccco2)cc1 |  | 8.91 µM (active) |
| O=C(NCCOc1ccccc1Cl)C(=O)Nc1ccccc1 | -41.6% (inactive) |  |
| O=C(Nc1ccc(C(=O)NCc2ccccc2Cl)cc1)C1=CSCCO1 |  | 11.2 µM (active) |
| O=C(COc1cccc(-n2cnnn2)c1)NCCC1=CCCCC1 | -2.75% (inactive) |  |
| CCN(CC)S(=O)(=O)c1ccc2c(c1)nc(CN(C)C(=O)Nc1ccc(Cl)cc1)n2C | 2.05% (inactive) |  |
| COc1ccccc1Nc1ncc(C(C)=O)c(C)n1 |  | 10 µM (active) |
| CCn1c(=O)n(CC)c2cc(N3CCCC3)c(NC(=O)c3ccccc3Br)cc21 | -43.1% (inactive) |  |
| O=S(=O)(c1ccc(C2CCCCC2)cc1)N1CCN(c2ccc(Cl)c(Cl)c2)CC1 | 3.15% (inactive) |  |
| O=C(Nc1cccc([N+](=O)[O-])c1)N1CCc2ccccc2C1 |  | 10 µM (active) |
| CC(=O)c1cc(C#N)c(SCC(=O)Nc2nccs2)nc1C |  | 2 µM (active) |
| COc1ccccc1C(=O)NCCn1cc(SCc2ccccc2Cl)c2ccccc21 | -56.6% (inactive) |  |
| NC(=O)Nc1ccc(/C=C/c2ccnc3ccccc23)cc1 | 9.16% (inactive) |  |
| CCOc1cc(C2c3c(-c4ccc(Br)cc4)n[nH]c3C(=O)N2c2ccc(Cl)cc2)ccc1O (configuration not stated) | -76.9% (inactive) |  |
| CCN(C(=O)CSc1nnc(-c2ccncc2)o1)c1ccccc1 | 7.95% (inactive) |  |

| Structure (SMILES) | activation | Potency |
| --- | --- | --- |
| CCCCn1nc(C(=O)N2CCc3ccccc32)c2ccccc2c1=O | -9.5% (inactive) |  |
| Cc1nc(-c2ccccc2)sc1C(=O)/C=C/N(C)C |  | 11.2 µM (active) |
| Cc1ccc(S(=O)(=O)n2nc(C)c(S(=O)(=O)N3CCCCCC3)c2C)cc1 | 1.48% (inactive) |  |
| O=C(Nc1ccccc1C(F)(F)F)c1nc(S(=O)(=O)Cc2ccccc2F)ncc1Cl | -78.4% (inactive) |  |
| Cc1cc(C)cc(-n2c(SCC(=O)NCC3CCCO3)nc3c([nH]c4ccccc43)c2=O)c1 (configuration not stated) | -50.7% (inactive) |  |
| O=C(COc1ccc(Cl)cc1)NCCC1=CCCCC1 | -1.76% (inactive) |  |
| CCOC(=O)c1cccc(NS(=O)(=O)c2cn(C)c(C)n2)c1 | -4.82% (inactive) |  |
| C[C@H](NC(=O)NCCc1ccccc1)C(=O)O | -23.9% (inactive) |  |
| Cc1sc(NC(=O)C2=COCCO2)c(C#N)c1C |  | 12.6 µM (active) |
| O=C(Nc1ccc2nccnc2c1)c1ccco1 |  | 10 µM (active) |
| CC(=O)Nc1cccc(-c2cc(NC(C)=O)c3ncc(-c4ccccc4)n3c2)c1 | -10.9% (inactive) |  |
| COc1ccc(CCNC(=O)CCCCn2c(=O)c3ccccc3n(Cc3ccccc3)c2=O)cc1OC | 0% (inactive) |  |
| CCOC(=O)C(Cc1ccccc1)NC(=O)CCc1c(C)nc2c(c(C)nn2-c2ccc(C)c(C)c2)c1C (configuration not stated) | 1.84% (inactive) |  |
| CCc1nn(CCCC(=O)NCc2ccccc2OC)c(=O)c2cc3occc3n12 | 0.244% (inactive) |  |
| COc1cc(OC)cc(-c2nc3nc(C)c(CCC(=O)Nc4ccccc4)c(C)n3n2)c1 | 6.37% (inactive) |  |
| O=C(CSc1n[nH]c(-c2cccs2)n1)N1CCCCC1 | 55.6% (inactive) |  |
| COc1ccccc1C(=O)NCCC(=O)NC1=NCCS1 | -5.3% (inactive) |  |
| Nc1[nH][nH]c(=O)c1N=Nc1ccc2c(c1)OCO2 |  | 12.6 µM (active) |
| c1ccc(-c2ccc(OCCN3CCOCC3)cc2)cc1 |  | 11.2 µM (active) |
| O=[N+]([O-])c1ccc(NC(=S)N2CCN(c3ccccn3)CC2)cc1 | -40.3% (inactive) |  |
| O=C(c1cc(COc2cccc(C(F)(F)F)c2)on1)N1CCSCC1 | -8.73% (inactive) |  |
| Cn1c(SCC(=O)c2ccc(F)cc2)nnc1-c1ccccn1 | 30.7% (inactive) |  |

| Structure (SMILES) | activation | Potency |
| --- | --- | --- |
| COc1cccc2sc3cc(NCC[C@@H]4CCCN4C)ccc3c(=O)c12 |  | 11.2 µM (active) |
| CCc1nc2c(cnn2-c2ccc(C)cc2)c(=O)n1-c1ccc(C)cc1 | -12.1% (inactive) |  |
| CCc1nnc(NC(=O)C2CCCN2S(=O)(=O)c2ccccc2)s1 (configuration not stated) | 1.72% (inactive) |  |
| COc1ccc(-c2nn3c(=O)cc(CN4CCN(C(=O)c5ccc(OC)c(OC)c5)CC4)nc3s2)cc1 | 0% (inactive) |  |
| COc1ccc(Cn2c(=O)[nH]c3cc(C(=O)N4CCN(C(=O)c5ccco5)CC4)ccc3c2=O)cc1 | -22.8% (inactive) |  |
| O=C(Nc1ccc2ccccc2c1)Nc1ccc2snnc2c1 | -70.4% (inactive) |  |
| CSc1ccc(/C=C2\NC(=O)NC2=O)cc1 | 84.5% (inactive) |  |
| Brc1cccc[n+]1Cc1cccc(C[n+]2ccccc2Br)c1 | 9% (inactive) |  |
| CN(C)CCCn1c(-c2ccc(Cl)cc2)csc1=Nc1ccccc1 | -56.6% (inactive) |  |
| CCCOC1CCCN(C(=O)c2cc(COc3cncc(Cl)c3)on2)C1 (configuration not stated) |  | 5.62 µM (active) |
| Cc1sc2ncn(CC(=O)N3CCN(c4ccc(F)cc4)CC3)c(=O)c2c1S(=O)(=O)N1CCN(c2ncccn2)CC1 | -7.16% (inactive) |  |
| CN(C)C(CNC(=O)c1cc2ccccc2o1)c1ccccc1 (configuration not stated) | -8.03% (inactive) |  |
| CCn1cc2nc(SCc3ccccc3Cl)n(CCc3ccccc3)c(=O)c2n1 | 0% (inactive) |  |
| NS(=O)(=O)c1ccc(NC(=O)CSc2nnc3c(n2)[nH]c2ccccc23)cc1 | 0% (inactive) |  |
| O=C(O)/C=C/C(=O)NNc1ccc([N+](=O)[O-])cc1 | 0% (inactive) |  |
| O=C(Nc1ccc(CSc2ccccc2)cc1)c1ccc(CN2CCOCC2)cc1 | -37.6% (inactive) |  |
| O=C(NC(=S)Nc1ccc(Br)cc1F)C1CCCCC1 | 34.2% (inactive) |  |
| CS(=O)(=O)N1CCc2cc(C(=O)Nc3ccccc3)ccc21 | 17.3% (inactive) |  |
| COc1cc(OC)c(C(=S)N2CCCC2)cc1OC | -5.45% (inactive) |  |
| CC(C)=C1SC(N2CCN(c3ccc(C)c(Cl)c3)CC2)=NC1=O | -11.5% (inactive) |  |
| Cc1ccc(/C=N/NC(=O)Cn2ccc(C(F)(F)F)n2)o1 | -2.27% (inactive) |  |
| CCc1nn(CC(=O)NCC(C)c2ccccc2)c(=O)c2cc3occc3n12 (configuration not stated) | 10.8% (inactive) |  |

| Structure (SMILES) | activation | Potency |
| --- | --- | --- |
| O=C(c1cnn2c1NC(=C1CC1)C=C2C(F)F)N1CCc2ccccc2C1 | -19.4% (inactive) |  |
| CCc1ccccc1NC(=O)Cn1c(=O)n(-c2cccc(C)c2)c(=O)c2c1c1cc(OC)ccc1n2C | -19% (inactive) |  |
| OCC(O)C(O)C(O)C(O)C=Nc1ccc(/C=C/c2ccnc3ccccc23)cc1 (configuration not stated) | 0% (inactive) |  |
| CCOC(=O)N1CCN(S(=O)(=O)c2ccc(C(=O)Nc3ccc(F)cc3F)cc2)CC1 | -70.1% (inactive) |  |
| O=C(Nc1ccc2c(c1)OCCO2)C1CCCN(c2ncccn2)C1 (configuration not stated) |  | 10 µM (active) |
| COC(=O)c1ccc(CSc2nncn2N)cc1 | 4.18% (inactive) |  |
| COc1ccccc1CNC(=O)CCCCn1c(=O)c2ccccc2n(CC(=O)Nc2cc(Cl)ccc2C)c1=O | -20.3% (inactive) |  |
| O=C(Nc1ccccc1)c1ccccc1OCc1ccccc1 | 0% (inactive) |  |
| CC(C)CC(CC(C)C)=NNC(=O)c1ccc(CSc2nncn2C)cc1 | 3.02% (inactive) |  |
| COc1ccc2c(c1)c(=O)c(C(=O)c1ccccc1)cn2CC(=O)Nc1ccc2c(c1)OCCO2 | 1.41% (inactive) |  |
| COc1ccc(NC(=O)COC(=O)c2n[nH]c3ccccc23)c(OC)c1 | -36.1% (inactive) |  |
| CCOc1ccc(NC(=O)Nc2ccc(N(C)C(C)=O)cc2)cc1 | -10.8% (inactive) |  |
| Cc1ccc(C(=O)O/N=C(\N)c2ccccn2)cc1Cl | -57.3% (inactive) |  |
| CCn1nnnc1SCC(=O)Nc1ccc(N(C)C)cc1 | 70.3% (inactive) |  |
| O=C(c1cnn2ccccc12)N1CCc2ccccc21 |  | 3.16 µM (active) |
| O=C(/C=C/c1ccc(N2CCOCC2)cc1)c1ccccc1 |  | 3.16 µM (active) |
| COc1cc2[nH]c(=O)n(Cc3ccc(C(=O)NCc4ccc(C)cc4)cc3)c(=O)c2cc1OC | 0% (inactive) |  |
| Cn1cc(S(=O)(=O)N2CCCCCC2)cc1C(=O)N1CCN(c2ccc(F)cc2)CC1 | -2.6% (inactive) |  |
| CCCCN(C)S(=O)(=O)c1ccc(C(=O)Nc2sc3c(c2C(N)=O)CC(C)(C)NC3(C)C)cc1 | -0.616% (inactive) |  |

Source: PubChem BioAssay AID624202 (National Center for Advancing Translational Sciences (NCATS), 2012)
